Assays:
Conditions in all cases: Compound Concentration (nM):1000
TNK1 = system: TNK1
TNK2 = system: TNK2
TNNI3K = system: TNNI3K
TRKA = system: T1, TRKA
T1 construct: gene NTRK1

TRKB = system: T2, TRKB
T2 construct: gene NTRK2

TRKC = system: T3, TRKC
T3 construct: gene NTRK3

TRPM6 = system: TRPM6
TSSK1B = system: TSSK1B
TSSK3 = system: TSSK3
TTK = system: TTK
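Further: KINOMEscan scanMAX binding as percent activity remaining versus control; lower means stronger binding.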

Compound | Percent Control (TNK1) [%] | Percent Control (TNK2) [%] | Percent Control (TNNI3K) [%] | Percent Control (TRKA) [%] | Percent Control (TRKB) [%] | Percent Control (TRKC) [%] | Percent Control (TRPM6) [%] | Percent Control (TSSK1B) [%] | Percent Control (TSSK3) [%] | Percent Control (TTK) [%]
COc1cc(C)c(N(C)C(=O)CN(C)C)cc1Nc1nc(Nc2cccc(F)c2C(N)=O)c2cc[nH]c2n1 [GSK2219385] | 83 | 100 | 100 | 87 | 100 | 100 | 100 | 100 | 100 | 71
CCc1ccc(Oc2nccc(-c3c(-c4ccc(F)cc4)ncn3C3CCNCC3)n2)cc1 [SB-242719] | 80 | 82 | 100 | 86 | 98 | 98 | 100 | 99 | 90 | 80
O=C(Nc1n[nH]c2nc(-c3ccc(O)cc3)c(Br)cc12)C1CC1 [SB-725317] | 100 | 100 | 100 | 65 | 100 | 100 | 100 | 100 | 100 | 97
COc1cc(C=NNc2ncnc3c2cnn3-c2ccccc2)ccc1O [GW513184X] | 67 | 100 | 84 | 66 | 100 | 99 | 100 | 98 | 100 | 100
Cl.O=S1CCN(Cc2ccc(-c3ccc4ncnc(Nc5ccc(OCc6ccccc6)c(F)c5)c4c3)o2)CC1 [GW576924A] | 100 | 100 | 100 | 100 | 100 | 100 | 92 | 90 | 100 | 100
COc1ccc(COc2ccc(Cc3cnc(N)nc3N)cc2OC)cc1 [GW632580X] | 73 | 77 | 90 | 4.2 | 0.9 |  | 89 | 100 | 83 | 85
NS(=O)(=O)c1ccc(N/N=C2\C(=O)Nc3ccc(-c4cnco4)cc32)cc1 [GW276655] | 52 | 66 | 100 | 15 | 39 | 38 | 89 | 100 | 100 | 20
Cl.O=C(Nc1ccc(Oc2ccc3[nH]c(NC(=O)c4ccco4)nc3c2)cc1)Nc1cc(C(F)(F)F)ccc1F [GW683134A] | 36 | 100 | 53 | 5 | 6 | 3 | 100 | 100 | 100 | 85
COc1ccccc1-c1cc(/C=C2\C(=O)Nc3ncc(Br)cc32)cc(Br)c1O [GW442130X] | 97 | 100 | 100 | 7.2 | 22 | 44 | 100 | 75 | 97 | 97
COc1ccc2cc(-c3c(-c4ccncc4)nc(-c4ccc(S(C)(=O)=O)cc4C)n3C)ccc2c1 [SB-633825] | 57 | 61 | 100 | 73 | 70 | 60 | 71 | 74 | 57 | 91
Cl.O=C(O[C@H]1CN[C@H](C#Cc2cc3ncnc(Nc4ccc5c(cnn5Cc5ccccc5)c4)c3s2)C1)N1CCOCC1 [GSK200398A] | 99 | 97 | 55 | 70 | 87 | 95 | 96 | 100 | 93 | 100
CN(C)c1cc2c(Nc3ccc4c(cnn4Cc4ccccc4)c3)ncnc2cn1 [GW282974X] | 93 | 84 | 100 | 65 | 92 | 93 | 92 | 100 | 99 | 87
COc1cc2ncn(-c3cc(O[C@H](C)c4ccccc4Cl)c(C(N)=O)s3)c2cc1OC [GSK237701A] | 82 | 58 | 100 | 31 | 51 | 59 | 89 | 74 | 39 | 82
CCn1c(-c2nonc2N)nc2c(C#CC(C)(C)O)nc(OCCNC)cc21.Cl [GSK949675] | 100 | 100 | 100 | 100 | 100 | 100 | 100 | 90 | 14 | 91
COc1cc(/C=N/Nc2ncnc3[nH]ncc23)ccc1O [GW578748X] | 100 | 100 | 100 | 42 | 70 | 88 | 95 | 100 | 100 | 68
NS(=O)(=O)c1ccc(Nc2ncc(-c3ccccc3)o2)cc1 [GW572399X] | 100 | 100 | 100 | 55 | 72 | 78 | 100 | 100 | 100 | 78
COc1cccc(-c2c[nH]c3c(N/N=C/c4ccncc4)ncnc23)c1 [GW814408X] | 100 | 100 | 31 | 64 | 100 | 100 | 97 | 98 | 98 | 79
Cl.c1ccc(Cc2nc3ccc(Nc4ncnc5ccccc45)cc3[nH]2)cc1 [GR269666A] | 100 | 100 | 84 | 100 | 92 | 100 | 97 | 70 | 100 | 51
CCS(=O)(=O)c1ccc(OC)c(Nc2ncc(-c3cccc(OC)c3)o2)c1 [GW580509X] | 30 | 100 | 100 | 16 | 46 | 67 | 100 | 100 | 100 | 90
CN(C)CCNC(=O)Nc1ccc(N(C)c2ccnc(Nc3ccc(CS(C)(=O)=O)cc3)n2)cc1.Cl [GW830900A] | 39 | 75 | 97 | 16 | 34 | 57 | 100 | 100 | 83 | 68

From paper PMC7826789 (International Journal of Molecular Sciences, 2021)
